Results from PubChem BioAssay AID1159580 (chemical genetic matrix, 2015).
Among all 5,500 compounds or so, about 2,000 (36%) were called active. Inconclusive results (about 18%) are left out. No stated cut-off is given here; in the data, active means normalized growth mostly below about 0.91 (no sharp cut-off); inconclusive means no clear call, values can overlap the other calls; inactive means mostly above about 0.92. This is one part of the list.

Assay: chemical genetic growth profiling, strain panel (AID 1159580);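 further: tested at 20 µM; growth read once vehicle control cultures reached saturation at 30 °C; 1 = growth at the plate median or of vehicle wells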
Conditions: growth OD

Measured: normalized growth

NC(N)=O
inactive: S. cerevisiae deletion strains, locus YJR075W, strain HOC1, stronger effect = lower value 1.02 | S. cerevisiae deletion strains, locus YKL009W, strain mrt4, stronger effect = lower value 1 | S. cerevisiae deletion strains, locus YKL068W, stronger effect = lower value 0.992 | S. cerevisiae deletion strains, locus YKL085W, strain MDH1 (second series), stronger effect = lower value 0.994 | S. cerevisiae deletion strains, locus YKL085W, strain MDH1, stronger effect = lower value 0.994 | S. cerevisiae deletion strains, locus YKL160W, strain elf1, stronger effect = lower value 1.02 | S. cerevisiae deletion strains, locus YKL190W, strain CNB1, stronger effect = lower value 1 | S. cerevisiae deletion strains, locus YKR001C, strain vps1, stronger effect = lower value 1 | S. cerevisiae deletion strains, locus YKR026C, strain gcn3, stronger effect = lower value 1.01 | S. cerevisiae deletion strains, locus YKR091W, strain srl3, stronger effect = lower value 1 | S. cerevisiae deletion strains, locus YLL001W, strain dnm1, stronger effect = lower value 1.01 | S. cerevisiae deletion strains, locus YLL026W, stronger effect = lower value 1.02 | S. cerevisiae deletion strains, locus YLL041C, strain sdh2, stronger effect = lower value 1.01 | S. cerevisiae deletion strains, locus YLR027C, strain aat2, stronger effect = lower value 1.02 | S. cerevisiae deletion strains, locus YLR039C, strain RIC1, stronger effect = lower value 1.05 | S. cerevisiae deletion strains, locus YLR058C, strain SHM2, stronger effect = lower value 0.99 | S. cerevisiae deletion strains, locus YLR102C, strain apc9, stronger effect = lower value 0.986 | S. cerevisiae deletion strains, locus YLR113W, strain HOG1, stronger effect = lower value 0.993 | S. cerevisiae deletion strains, locus YLR221C, strain rsa3, stronger effect = lower value 0.98 | S. cerevisiae deletion strains, locus YLR258W, strain gsy2, stronger effect = lower value 1 | S. cerevisiae deletion strains, locus YLR262C, strain YPT6 (second series), stronger effect = lower value 1.03 | S. cerevisiae deletion strains, locus YLR262C, strain YPT6, stronger effect = lower value 1.08 | S. cerevisiae deletion strains, locus YLR268W, strain sec22, stronger effect = lower value 1.02 | S. cerevisiae deletion strains, locus YLR320W, strain mms22, stronger effect = lower value 1 | S. cerevisiae deletion strains, locus YLR330W, strain CHS5, stronger effect = lower value 0.988 | S. cerevisiae deletion strains, locus YLR342W, strain FKS1 (second series), stronger effect = lower value 0.96 | S. cerevisiae deletion strains, locus YLR342W, strain FKS1, stronger effect = lower value 1.01 | S. cerevisiae deletion strains, locus YLR357W, strain rsc2, stronger effect = lower value 1.04 | S. cerevisiae deletion strains, locus YLR370C, strain arc18, stronger effect = lower value 1.02 | S. cerevisiae deletion strains, locus YLR371W, strain rom2, stronger effect = lower value 0.985 | S. cerevisiae deletion strains, locus YLR384C, strain iki3, stronger effect = lower value 1.01 | S. cerevisiae deletion strains, locus YLR418C, strain cdc73, stronger effect = lower value 1.01 | S. cerevisiae deletion strains, locus YML016C, strain PPZ1, stronger effect = lower value 0.999 | S. cerevisiae deletion strains, locus YML032C, strain rad52, stronger effect = lower value 1 | S. cerevisiae deletion strains, locus YML120C, strain ndi1, stronger effect = lower value 1.03 | S. cerevisiae deletion strains, locus YML124C, strain tub3, stronger effect = lower value 0.993 | S. cerevisiae deletion strains, locus YMR058W, strain fet3, stronger effect = lower value 1.02 | S. cerevisiae deletion strains, locus YMR078C, strain ctf18, stronger effect = lower value 0.992 | S. cerevisiae deletion strains, locus YMR125W, strain sto1, stronger effect = lower value 1 | S. cerevisiae deletion strains, locus YMR129W, stronger effect = lower value 1.01 | S. cerevisiae deletion strains, locus YMR205C, strain PFK2, stronger effect = lower value 1.02 | S. cerevisiae deletion strains, locus YMR223W, strain ubp8, stronger effect = lower value 0.992 | S. cerevisiae deletion strains, locus YMR231W, strain pep5, stronger effect = lower value 1 | S. cerevisiae deletion strains, locus YMR263W, strain SAP30, stronger effect = lower value 1.03 | S. cerevisiae deletion strains, locus YMR307W, strain GAS1, stronger effect = lower value 1.02 | S. cerevisiae deletion strains, locus YNL067W, strain RPL9B, stronger effect = lower value 1.05 | S. cerevisiae deletion strains, locus YNL071W, strain lat1, stronger effect = lower value 1.01 | S. cerevisiae deletion strains, locus YNL128W, strain TEP1, stronger effect = lower value 1.02 | S. cerevisiae deletion strains, locus YNL153C, strain GIM3, stronger effect = lower value 1.02 | S. cerevisiae deletion strains, locus YNL183C, strain NPR1, stronger effect = lower value 0.963 | S. cerevisiae deletion strains, locus YNL209W, strain ssb2, stronger effect = lower value 1.01 | S. cerevisiae deletion strains, locus YNL233W, strain BNI4, stronger effect = lower value 1 | S. cerevisiae deletion strains, locus YNL248C, strain rpa49, stronger effect = lower value 0.978 | S. cerevisiae deletion strains, locus YNL250W, strain rad50, stronger effect = lower value 0.991 | S. cerevisiae deletion strains, locus YNL271C, strain bni1, stronger effect = lower value 0.988 | S. cerevisiae deletion strains, locus YNL298W, strain CLA4, stronger effect = lower value 1 | S. cerevisiae deletion strains, locus YNL307C, strain MCK1, stronger effect = lower value 0.993 | S. cerevisiae deletion strains, locus YNL322C, strain KRE1 (second series), stronger effect = lower value 1.01 | S. cerevisiae deletion strains, locus YNL322C, strain KRE1, stronger effect = lower value 1 | S. cerevisiae deletion strains, locus YNR049C, strain mso1, stronger effect = lower value 1.02 | S. cerevisiae deletion strains, locus YNR052C, strain pop2, stronger effect = lower value 0.974 | S. cerevisiae deletion strains, locus YOL006C, strain TOP1, stronger effect = lower value 1.21 | S. cerevisiae deletion strains, locus YOL012C, strain htz1 1.36 | S. cerevisiae deletion strains, locus YOL147C, strain pex11, stronger effect = lower value 0.993 | S. cerevisiae deletion strains, locus YOR001W, strain rrp6, stronger effect = lower value 1.02 | S. cerevisiae deletion strains, locus YOR061W, strain CKA2, stronger effect = lower value 0.997 | S. cerevisiae deletion strains, locus YOR069W, strain VPS5, stronger effect = lower value 1.07 | S. cerevisiae deletion strains, locus YOR070C, strain gyp1, stronger effect = lower value 1.01 | S. cerevisiae deletion strains, locus YOR080W, strain dia2, stronger effect = lower value 1.02 | S. cerevisiae deletion strains, locus YOR083W, strain WHI5, stronger effect = lower value 1 | S. cerevisiae deletion strains, locus YOR106W, strain vam3, stronger effect = lower value 1.02 | S. cerevisiae deletion strains, locus YOR136W, strain idh2, stronger effect = lower value 0.993 | S. cerevisiae deletion strains, locus YOR144C, strain elg1, stronger effect = lower value 0.992 | S. cerevisiae deletion strains, locus YOR184W, strain ser1, stronger effect = lower value 0.992 | S. cerevisiae deletion strains, locus YOR231W, strain MKK1, stronger effect = lower value 0.993 | S. cerevisiae deletion strains, locus YOR265W, strain rbl2, stronger effect = lower value 1.02 | S. cerevisiae deletion strains, locus YOR270C, strain vph1, stronger effect = lower value 1.02 | S. cerevisiae deletion strains, locus YOR290C, strain snf2, stronger effect = lower value 0.992 | S. cerevisiae deletion strains, locus YOR316C, strain cot1, stronger effect = lower value 0.985 | S. cerevisiae deletion strains, locus YPL051W, strain arl3, stronger effect = lower value 1.01 | S. cerevisiae deletion strains, locus YPL055C, strain LGE1, stronger effect = lower value 1.07 | S. cerevisiae deletion strains, locus YPL078C, strain atp4, stronger effect = lower value 1.02 | S. cerevisiae deletion strains, locus YPL106C, strain sse1, stronger effect = lower value 0.987 | S. cerevisiae deletion strains, locus YPL240C, strain hsp82, stronger effect = lower value 1.01 | S. cerevisiae deletion strains, locus YPL241C, strain CIN2, stronger effect = lower value 1.07 | S. cerevisiae deletion strains, locus YPL256C, strain CLN2, stronger effect = lower value 1 | S. cerevisiae deletion strains, locus YPR119W, strain clb2, stronger effect = lower value 0.992 | S. cerevisiae deletion strains, locus YPR141C, strain kar3, stronger effect = lower value 1 | S. cerevisiae deletion strains, locus YPR163C, strain tif3, stronger effect = lower value 0.996 | S. cerevisiae deletion strains, locus YPR167C, strain met16, stronger effect = lower value 0.989 | S. cerevisiae deletion strains, strain wtn01, stronger effect = lower value 0.999 | S. cerevisiae strains, strain wild type, stronger effect = lower value 0.991
